Assay [1] in a line: qHTS to identify inhibitors of the type 1 interferon - major histocompatibility complex class I in skeletal muscle: primary screen against the NCATS Mechanism Interrogation Plate v5.0 (MIPE) Libary (AID 1347411). Also: nearly all actives have a fitted effect of over 65% in size. Also: potency is read from the fitted curve at half-maximal effect.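 As to activity change, negative = inhibition: plate controls were vehicle for no effect and reference inhibitor for full effect.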 The method, boiled down:
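Seed engineered human myoblasts (HLA-B HiBit) in medium without dexamethasone containing 4 ng/ml IFN-beta; after 1 hr add compound titrations (top 46 uM final). Incubate 24 hrs at 37 C, lyse 10 min with HiBiT reagent, read luminescence.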
(qHTS replaces the single test concentration by a dilution series.)

In assay [2] the target is Calcium and integrin-binding protein 1 (Homo sapiens) (UniProt Q99828). Briefly: Primary qHTS for Identification of Calcium Integrin Binding Protein 1 (CIB1) Competitor (AID 1508620).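 Also: GST tagged CIB1 binding a fluorescein labelled alphaIIb integrin peptide tracer; top concentration of the series differs between compounds; % is scaled to controls: 0 for no effect and ±100 for the full control effect.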 The method, boiled down:
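Fluorescence polarization competition: GST-tagged CIB1 (1 uM final) preincubated with compound 15 min at room temperature, then FITC-labelled alphaIIb peptide (100 nM final) added. After 15 min at room temperature, polarization read at Ex 480/Em 540.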

Assay [3] can be described thus: Primary qHTS for inhibitors of nuclear receptor binding SET domain protein 2 (NSD2) in an isogenic RCH-ACV NSD2 p.E1099K mutant (9B) (AID 1645876). Also: nearly all actives have a fitted effect of over 70% in size. Also: potency is read from the fitted curve at half-maximal effect.
The nature of assay [4]: Primary qHTS for inhibitors of nuclear receptor binding SET domain protein 2 (NSD2) in an RCH-ACV wild type WT cells (2C) (AID 1645877). Also: nearly all actives have a fitted effect of over 70% in size. Also: potency is read from the fitted curve at half-maximal effect.
The target in assay [5] is Glutathione peroxidase 1 (Homo sapiens) (UniProt P07203). Nature of the assay: Primary qHTS Assay for Inhibitors of Recombinant Selenoprotein Glutathione Peroxidase 1 (GPX1) (AID 1845191). Also: nearly all actives have a fitted effect of over 65% in size. Also: potency is read from the fitted curve at half-maximal effect. A digest of the protocol:
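GR-coupled readout: NADPH consumption tracked by fluorescence, ex 340/em 450 nm, at t=0 and after 15 min at RT. Final mix 10 nM GPX1, 1 mM GSH, 0.5 mM CHP, 0.5 mM NADPH, 100 nM GR, 0.01% BSA, following 30 min enzyme–compound preincubation.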

Assay [6] concerns the target Phospholipid hydroperoxide glutathione peroxidase GPX4 (Homo sapiens) (UniProt P36969). Briefly: Primary qHTS Assay for Inhibitors of Recombinant Selenoprotein Glutathione Peroxidase 4 (GPX4) (AID 1845192). Also: nearly all actives have a fitted effect of over 65% in size. Also: potency is read from the fitted curve at half-maximal effect. As to activity change, negative = inhibition: % is scaled to controls: 0 for no effect and ±100 for the full control effect. Particulars: outcome: dose series up to 50 µM unless noted. The method, boiled down: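 Steps: GPX4 plus compound, 30 min RT; add GR/GSH/NADPH master mix; start with cumene hydroperoxide; read 340/450 nm fluorescence at 0 and 15 min. Finals were 200 nM GPX4, 1 mM GSH, 0.5 mM CHP, 0.5 mM NADPH, 100 nM GR.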

The nature of assay [7]: qHTS assay to identify inhibitors of the type 1 interferon - major histocompatibility complex class I in skeletal muscle: Counter screen cell viability and HiBit confirmation (AID 1347412). Also: potency is read from the fitted curve at half-maximal effect. As to activity change, negative = inhibition: % is scaled to controls: 0 for no effect and ±100 for the full control effect. As to all read-outs here: nearly all actives have a fitted effect of over 60% in size. As to conditions: iHSKM muscle cells + IFN-b, HiBiT or CellTiter-Glo, 24 h; for activity change, negative = inhibition: at 45.9 µM (top of the series). A digest of the protocol:
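Human myoblast knock-in line, 4.0 ng/ml IFN-beta stimulation, 24 h compound treatment. Endpoints: HiBiT lytic luminescence (HLA-B level) and CellTiter Glo (ATP). Dosing 12 concentrations, 3-fold steps, 46 uM highest final.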

Values joined by “and” are separate entries in the source; they are usually repeats but may differ in a detail not shown here. Equal entries are not always repeated. Records with an inconclusive call do not appear. Values without a mark were called inactive. Active and inactive are the calls of the source. Calls follow the shape of the dose curve; as a rule, active = well fitted curve in the direction sought with a large enough effect; inconclusive = small, poorly fitted or top-dose-only effect, or another doubt; inactive = no such curve, though single readings can be large; an effect the other way counts as inactive or inconclusive.

Calcium and integrin-binding protein 1 (Homo sapiens), sequence (Q99828 whole entry, looked up): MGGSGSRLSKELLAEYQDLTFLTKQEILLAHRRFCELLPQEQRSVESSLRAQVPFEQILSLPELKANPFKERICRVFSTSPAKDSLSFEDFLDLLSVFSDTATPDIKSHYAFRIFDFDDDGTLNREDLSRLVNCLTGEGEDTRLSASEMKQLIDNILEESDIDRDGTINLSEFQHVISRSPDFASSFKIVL
Phospholipid hydroperoxide glutathione peroxidase GPX4 (Homo sapiens), sequence (P36969 whole entry, looked up): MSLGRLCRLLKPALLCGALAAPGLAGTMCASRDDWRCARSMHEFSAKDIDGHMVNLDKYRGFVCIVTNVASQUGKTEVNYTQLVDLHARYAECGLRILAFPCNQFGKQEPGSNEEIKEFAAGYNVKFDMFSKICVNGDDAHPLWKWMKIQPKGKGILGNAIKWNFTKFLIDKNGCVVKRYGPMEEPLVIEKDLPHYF
Glutathione peroxidase 1 (Homo sapiens), sequence (P07203 whole entry, looked up): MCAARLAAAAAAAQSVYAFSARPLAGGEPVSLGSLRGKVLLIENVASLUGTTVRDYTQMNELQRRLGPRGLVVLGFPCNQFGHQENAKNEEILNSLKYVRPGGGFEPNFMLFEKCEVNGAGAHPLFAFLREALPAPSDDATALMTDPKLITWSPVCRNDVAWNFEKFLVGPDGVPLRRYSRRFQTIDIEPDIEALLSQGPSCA

As for `C[C@@H]1CC(=O)Nc2cccc(-c3cnn(C(C)(C)C)c3)c2N1`, the Potency entry in assay [1], in assay [2], in assay [5] and in assay [6] was “inactive” each time. Moreover, the Potency in assay [3] was 6610 nM (active); in assay [4], 5900 nM (active).
As to `NC(=O)/C(=C/n1cnc(-c2cc(C(F)(F)F)cc(C(F)(F)F)c2)n1)c1cncnc1`, the Potency in assay [1] is 3300 nM (active); in assay [3], 417 nM (active); in assay [4] it was 235 nM (active); in assay [7] (HiBiT), 1570 nM (active). Besides, the Potency entry in assay [5] and in assay [6] was “inactive” in each case.
In the case of `CC(=NNC(=O)c1cccc(S(=O)(=O)N2CCOCC2)c1)c1cc(Cl)ccc1O`, the Potency entry in assay [1] was “inactive”. Besides, the Potency in assay [3] is 2090 nM (active); in assay [4], 1480 nM (active).
With `Nc1nc(F)nc2c1ncn2C1OC(COP(=O)(O)O)C(O)C1O` (centres undefined), the Potency entry in assay [1] was “inactive”. For the same compound, the Potency in assay [3] is 2950 nM (active).
In the case of `CCC[C@H](NC(=O)/C(C#N)=C/c1cccc(Br)n1)c1ccccc1`, the Potency was 4150 nM (active) in assay [1], 11800 nM (active) in assay [3], 13200 nM (active) in assay [4] and 6250 nM (active) in assay [7] (HiBiT). The Potency entry in assay [5] and in assay [6] was “inactive” each time.
For `CN(Cc1ccc(/C=C/C(=O)NO)cc1)CC12CC3CC(CC(C3)C1)C2`, the Potency in assay [1] is 330 nM (active); in assay [3], 263 nM (active); in assay [7] (HiBiT) it was 351 nM (active). In addition, the Potency entry in assay [5] and in assay [6] was “inactive” each time. Moreover, in assay [7] (Viability), the activity change, negative = inhibition is -18.3%.
In the case of `CC(=O)c1ccc2c(c1)c1cc(C(C)=O)ccc1n2CCNC(C)C`, the Potency in assay [1] was 1470 nM (active); in assay [3], 742 nM (active); in assay [4] it was 662 nM (active); in assay [6] it was 16.1 µM (active); in assay [7] (HiBiT), 1110 nM (active). In addition, in assay [7] (Viability), the activity change, negative = inhibition was -5.98%.
For the compound `C=CC(=O)N1CC/C(=C\c2ccc(F)c([N+](=O)[O-])c2)C(=O)/C(=C/c2ccc(F)c([N+](=O)[O-])c2)C1`, the Potency in assay [1] is 658 nM (active); in assay [3], 83.3 nM (active); in assay [7] (HiBiT) it was 222 nM (active). The Potency entry in assay [5] and in assay [6] was “inactive” in each case.
In the case of `COc1nc(OCc2cccc(-c3ccccc3)c2C)ccc1CNCCNC(C)=O`, the Potency in assay [1] is 16500 nM (active); in assay [3] it was 7420 nM (active). Besides, the Potency entry in assay [6] is “inactive”. The activity change, negative = inhibition in assay [7] (HiBiT) is -16.7%.
For `O=C(/C=C/c1ccc2ccc(C(F)(F)F)cc2n1)c1ccncc1`, the Potency was 5230 nM (active) in assay [1], 2350 nM (active) in assay [3], 2090 nM (active) in assay [4] and 4430 nM (active) in assay [7] (HiBiT). In addition, the Potency result in assay [5] and in assay [6] was “inactive” in each case.
Regarding `O=C(/C=C/c1ccc(CN(CCO)CCc2c[nH]c3ccccc23)cc1)NO`, the figures for the Potency in assay [1], in assay [3] and in assay [4] were 186 nM (active), 132 nM (active) and 132 nM (active), respectively. In addition, the Potency result in assay [5] and in assay [6] was “inactive” in each case.
For the compound `CC(=O)NCC(=O)N1[C@@H]2CC[C@H]1c1ccc(Nc3ncc(C(F)(F)F)c(NC4CCC4)n3)cc12`, the Potency in assay [1] is 4660 nM (active); in assay [3], 590 nM (active); in assay [4] it was 166 nM (active); in assay [7] (HiBiT), 3130 nM (active). The Potency entry in assay [6] is “inactive”. Besides, the activity change, negative = inhibition in assay [7] (Viability) was -29.6%.
For the compound `C=CCNc1c(O)cc2c(O)c1C[C@@H](C)C[C@H](OC)[C@H](O)[C@@H](C)/C=C(/C)[C@H](OC(N)=O)[C@@H](OC)/C=C\C=C(\C)C(=O)N2`, the Potency in assay [1] is 52.3 nM (active); in assay [3], 1660 nM (active); in assay [4], 1050 nM (active); in assay [7] (HiBiT), 44.3 nM (active). The Potency result in assay [5] and in assay [6] was “inactive” in each case.
Turning to `O=C(O)c1ccc(O)c2ncccc12`, the Potency entry in assay [1], in assay [2] and in assay [6] was “inactive” throughout. Further, the Potency in assay [3] was 20900 nM (active).
`COc1ccc(N2C(=O)N(c3c(C)cccc3Cl)Cc3cnc(Nc4ccc(C5CCN(C)CC5)cc4OC)nc32)nc1`: the Potency in assay [1] is 14700 nM (active); in assay [3], 3320 nM (active); in assay [4], 3720 nM (active); in assay [7] (HiBiT) it was 14000 nM (active). The Potency entry in assay [5] and in assay [6] was “inactive” throughout.
For `Cc1ccc(NC(=O)c2ccc3c(c2)OCCO3)cc1NC(=O)c1ccc2nc(OCCN3CCCC3)ccc2c1`, the Potency was 286 nM (active) in assay [1], 57.4 nM (active) in assay [3], 45.6 nM (active) in assay [4] and 557 nM (active) in assay [7] (HiBiT). For the same compound, in assay [6], the Potency entry is “inactive”. The activity change, negative = inhibition in assay [7] (Viability) was -19.9%.
For the compound `CC(/C=C1\SC(=S)N(CC(=O)O)C1=O)=C\c1ccccc1`, the Potency result in assay [1], in assay [3] and in assay [4] was “inactive” throughout. Also, the Potency in assay [5] was 7.28 µM (active) and 3.21 µM (active); in assay [6] it was 12.8 µM (active) and 12.6 µM (active).
In the case of `Clc1cccc(-c2ccc(-c3nnc(CCCc4ccc5cccnc5n4)o3)cc2)c1`, the Potency result in assay [1], in assay [2], in assay [3], in assay [4], in assay [5] and in assay [6] was “inactive” in each case.

(Values after PubChem BioAssay (NCATS).)
